# Hit rate of the full screen: of about 1,800 compounds, about 410 (23%) were called active. No rule for the calls is given here. Not all results are given here. Where a call stands in place of a potency, no number is given. Potency and affinity values are given separately.
# Experiment: Vero cell cytotoxicity, cytotoxicity control for flavivirus capping enzyme inhibitors (AID 588742)
# Conditions: Vero cells viability, cytotoxicity counter-screen; series mostly up to 40 µM
row,SMILES,outcome
1,CCOc1cc(/C=C2\C(=O)ON=C2c2ccccc2)ccc1OC,inactive
2,O=C1C(Cl)=C(N2CCOCC2)C(=O)N1c1ccccc1,inactive
3,Cc1cc(NS(=O)(=O)c2ccc(Nc3nc(-c4sc(N)nc4C)cs3)cc2)no1,inactive
4,CCc1sc(C(C2C(=O)CC(C)(C)CC2=O)C2C(=O)CC(C)(C)CC2=O)cc1[N+](=O)[O-],inactive
5,Cc1ccc(CNC(=O)CSc2n[nH]c(N)n2)cc1,inactive
6,CCCCC(NC(=O)Cc1c(C)c2cc3c(-c4ccccc4)coc3c(C)c2oc1=O)C(=O)O (stereo unspecified),inactive
7,Oc1ccc(N=Nc2ccccc2-c2nn[nH]n2)c(O)c1,inactive
8,CC(C)OP(=O)(OC(C)C)C1(NS(=O)(=O)c2ccc(Cl)cc2)C=C(Cl)C(=O)C(Cl)=C1,inactive
9,CC1=NN(c2ccc(Br)cc2)C(=O)/C1=C/c1ccc(-c2ccccc2C(=O)O)o1,inactive
10,Cc1ccccc1-c1ncc(CN2CCN(C3CCCCC3)C(CCO)C2)cn1 (stereo unspecified),inactive
11,CC1(C)Cc2c(C#N)c(N)sc(=S)c2CS1,inactive
12,COc1ccc(N2C(=O)C3CCCN3C2c2cccc(Br)c2)cc1 (stereo unspecified),inactive
13,O=C(CCc1ccc(S(=O)(=O)N2CCOCC2)cc1)N/N=C/c1ccc(O)c(O)c1O,inactive
14,O=[N+]([O-])c1ccc(N/N=C/c2ccc(O)c(O)c2O)c(S(=O)(=O)N2CCOCC2)c1,inactive
15,Oc1ccc2ccccc2c1C=NC12CN3CCN(CN(C3)C1)C2,inactive
16,CCN(CC)c1ccc(SS(=O)(=O)O)cc1,inactive
17,O=C(O)c1ccc(N(c2ccccc2)c2ccccc2)cc1,inactive
18,COc1ccccc1CNC(=O)CN1C(=O)N(C)C2(CCCCC2)C1=O,inactive
19,O=c1[nH]n2c(=O)c3c([nH]c2c1N=Nc1cccc(Cl)c1)CCCC3,inactive
20,CC(C)CSC1=NSC2=NC(=O)/C(=C\c3ccccc3)C(=N)N12,inactive
21,Nc1ccc(N2CCOCC2)c2nonc12,inactive
22,CN(C)c1ccc(NC(=O)CCCc2ccccc2)cc1,inactive

row,SMILES,outcome
1,O=C(O)c1cccc(NC2=C(Cl)C(=O)c3ccccc3C2=O)c1,inactive
2,O=C(O)c1ccc(COc2ccccc2C=C2C(=O)c3ccccc3C2=O)cc1,inactive
3,Cc1ccccc1SCC(=O)OCC(=O)Nc1ccc(N(C)C)cc1,inactive
4,CC(=O)N(C(C)=O)N1C(=O)C2C3c4ccccc4C(c4ccccc43)C2C1=O (stereo unspecified),inactive
5,O=C(CN1C(=O)/C(=C2\SC(=S)N(CCS(=O)(=O)O)C2=O)c2ccccc21)Nc1cccc(Br)c1,inactive
6,O=C1/C(=C/c2cccc(F)c2)SC(=S)N1NS(=O)(=O)c1ccccc1,inactive
7,CCNc1sc(C(=O)c2cccs2)c(N)c1C#N,inactive
8,CC(C)CN1C(=O)/C(=C/c2ccco2)NC1=S,inactive
9,Cc1cccc(OC(C)C(=O)OCC(=O)Nc2sccc2C(N)=O)c1 (stereo unspecified),inactive
10,CC(=O)C1CCC2C3CCC4=CC(=O)CCC4(C)C3(Br)C(=O)CC12C (stereo unspecified),inactive
11,COC(=O)CCC(=O)OC1(C)C(=O)C2=CN(Cc3ccccc3)C(c3ccc(OC)cc3)=CC2=C(Br)C1=O (stereo unspecified),inactive
12,O=c1c([N+](=O)[O-])c(O)c2ccccc2n1Cc1ccccc1,inactive
13,Nc1nc(N=Nc2ccc(O)cc2)cc(=O)[nH]1,inactive
14,Cc1cc(C(=O)O)ccc1-c1ccc(/C=C2\NC(=O)N(Cc3ccc(F)cc3)C2=O)o1,inactive
15,CCS(=O)(=O)c1nc(S(=O)(=O)c2ccc(Cl)cc2)c(N2CCC(O)CC2)s1,inactive
16,O=C1C2C3CCCC3=C3CCCC3C2C(=O)N1c1cccc(Cl)c1 (stereo unspecified),inactive
17,O=C(O)c1cccc(Nc2nc3ccccc3nc2NS(=O)(=O)c2cccs2)c1,inactive
18,Cc1ccc(N2NC(=O)/C(=C/c3ccc(-c4ccc(Cl)c(C(=O)O)c4)o3)C2=O)cc1C,inactive
19,O=C1C(Cl)=C(Oc2ccccc2)C(=O)c2ccccc21,inactive
20,COc1cccc(/C=C2\C(=O)C(=O)c3ccccc32)c1,inactive
21,CC(=O)OCC1=C(C(=O)O)N2C(=O)C(NC(=O)c3ccc(COc4cccc(Cl)c4Cl)o3)C2SC1 (stereo unspecified),inactive
22,O=C(NCCCN1CCOCC1)c1ccc(NS(=O)(=O)c2ccccc2)cc1,inactive

row,SMILES,outcome
1,O=C(c1c(F)cccc1F)N1CCCC1,inactive
2,Oc1ccc(/C=N/Nc2ccc(Cl)nn2)c(O)c1O,inactive
3,C#CCOc1ccc(/C=C2/C(=O)N(c3ccc(S(N)(=O)=O)cc3)N=C2C)cc1OC,inactive
4,O=C(CCN1C(=O)/C(=C\c2ccccc2F)SC1=S)Nc1ccc(C(=O)O)c(O)c1,inactive
5,COC(=O)c1sc(N2C(=O)C(O)=C(C(=O)c3ccc(C)o3)C2c2ccc([N+](=O)[O-])cc2)nc1C (stereo unspecified),inactive
6,CC[n+]1c(/C=C2\C=C(C)CC(C)(C)C2)sc2ccccc21,inactive
7,O=C(O)c1cccc(N2C(=O)c3cc([N+](=O)[O-])cc4cc([N+](=O)[O-])cc(c34)C2=O)c1,inactive
8,CC1=NN(c2ccccc2)C(=O)/C1=C\c1ccc(Oc2ccc([N+](=O)[O-])cc2[N+](=O)[O-])cc1,inactive
9,O=C(c1cccc(S(=O)(=O)N2CCOCC2)c1)N(Cc1ccc(F)cc1)Cc1ccco1,inactive
10,Cc1ccc(C2/C(=C(/O)c3ccc(Br)cc3)C(=O)C(=O)N2Cc2ccco2)o1 (stereo unspecified),inactive
11,CCc1ccc([C@@H]2CC=C(C(=O)O)[C@H](c3ccc(C)cc3)N2S(=O)(=O)c2ccc(C)cc2)cc1,inactive
12,O=C(O)/C=C/C(=O)c1c(-c2ccccc2)[nH]c2ccccc12,inactive
13,CCc1ccc(NC(=O)C2=CC=CN3CCS(=O)(=O)N=C23)cc1,inactive
14,Cc1noc(NS(=O)(=O)c2ccc(NC(=O)c3ccccc3NS(=O)(=O)c3ccc(F)c(F)c3)cc2)c1C,inactive
15,O=C1C(Cl)=C(N2CCOCC2)C(=O)N1c1ccc(Br)cc1,inactive
16,Cc1ccc(C)c(OCC(=O)NCC2COc3ccccc3O2)c1 (stereo unspecified),inactive
17,COc1nc(OC)nc(N2CCC(C(=O)NC3CC3)CC2)n1,inactive
18,O=C(O)CN1C(=O)/C(=C\c2cc(Br)ccc2OCc2ccc(Cl)cc2)SC1=S,inactive
19,O=C(O)CCN1C(=O)/C(=C\c2cccc(Oc3ccccc3)c2)SC1=S,inactive
20,COc1cc(/C=C2/S/C(=N/S(=O)(=O)c3ccccc3)NC2=O)c([N+](=O)[O-])cc1OC,inactive
21,O=C1OC(c2ccccc2)(c2cc(Br)c(O)c(Br)c2)c2ccccc21 (stereo unspecified),inactive
22,O=C(O)C(Cc1ccccc1)N1C(=O)c2c(Cl)c(Cl)c(Cl)c(Cl)c2C1=O (stereo unspecified),inactive
